Pf_Dd2_inh = inhibitors of Plasmodium falciparum Dd2 growth; P. falciparum Dd2 growth, SYBR Green, 72 h; active compounds read low; activity change, % at 10 µM; 94,000 tested, 2.3% active; in the data active = activity change below about -80%; inconclusive = no clear call, values can overlap the other calls
T_cruzi_growth-1 = inhibitors of T. cruzi proliferation; 77,000 tested, 5.9% active; T. cruzi beta-gal in NIH3T3, GalScreen luminescence, 90 h; inhibition, % at 8.34 µM;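 active = mean inhibition above about 93%, with at least 55% of replicates each passing it, limit read from the data, passing the limit was not always enough; inconclusive = only one of those two conditions holds; inactive = neither condition holds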
C_diff_HTS = C. difficile growth inhibition | Clostridium difficile clinical isolate growth, OD600, 24 h; active compounds read low | growth activity, negative = inhibition, % at 16 µg/mL (by protocol) | 86,000 tested, 0.25% active;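 active = mean growth activity at or below -80% and every replicate also at or below -80%; inconclusive = mean at or below -80% but some replicate above -80%; inactive = mean growth activity above -80%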;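 also: 0% = DMSO wells and -100% = levofloxacin 16 µg/mL wells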
T_cruzi_growth-2 = Trypanosoma cruzi proliferation inhibition; shares compounds with T_cruzi_growth-1; T. cruzi beta-gal in NIH3T3, GalScreen luminescence, 90 h; inhibition, % at 8.35 µM; 5,600 tested, 72% active; AID 651739;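 active = mean replicate inhibition above about 95% and at least 55% of replicates individually reaching it, limit read from the data; inconclusive = only one of the two criteria is met; inactive = neither criterion is met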
T_cruzi_growth-3 = Trypanosoma cruzi proliferation inhibition; shares compounds with T_cruzi_growth-1; AID 651740; inhibition, % at 2.09 µM; 5,600 tested, 21% active; T. cruzi beta-gal in NIH3T3, GalScreen luminescence, 90 h;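 active = mean inhibition above about 95%, with at least 55% of replicates also reaching it, limit read from the data; inconclusive = meets just one of the two conditions; inactive = meets neither condition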;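 also: plate controls were neutral control median for no effect and positive control median for full effect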
3T3_cytotox = cytotoxicity in mouse NIH/3T3 fibroblasts | shares compounds with T_cruzi_growth-1 | NIH/3T3 viability, CellTiter-Glo ATP luminescence, 90 h | cytotoxicity (signal decrease), % at 8.35 µM | 5,600 tested, 14% active | AID 651742;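 active = mean signal decrease across replicates above about 35% based on untreated-well scatter, with enough replicates individually passing, limit read from the data; inconclusive = no rule stated though some were filed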;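 also: 0% = median of neutral control wells and 100% = median of positive control wells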
NIH3T3_tox_2 = cytotoxicity in mouse NIH/3T3 fibroblasts. shares compounds with T_cruzi_growth-1. NIH/3T3 viability, CellTiter-Glo ATP luminescence, 90 h. inhibition, % at 24.9 µM. 5,600 tested, 56% active;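 active = mean loss of cell viability signal at or above a set limit, and enough replicates individually reaching it; inconclusive = meets only the mean limit or only the replicate share; inactive = meets neither condition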;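 also: 0% = median of neutral control wells and 100% = median of positive control wells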
* marks the source's active call; other numbers are inactive results; ? = inconclusive; . = not tested or not shown; + = active, no number. Sampled rows, rich in hits. Any-hit rate of the full collection: about 6.8%.

SMILES Pf_Dd2_inh T_cruzi_growth-1 C_diff_HTS T_cruzi_growth-2 T_cruzi_growth-3 3T3_cytotox NIH3T3_tox_2
COCC#Cc1cnc2c(c1)C(=O)N([C@H](C)CO)C[C@@H](C)[C@H](CN(C)Cc1ccc(-c3ccccc3)cc1)O2 -69 119* 11 108* 39 20 102*
O=C(CC1CC1)Nc1ccc2c(c1)[C@H]1C[C@@H](CC(=O)N3CCCCC3)O[C@H](CO)[C@H]1O2 8 104* -2 ? 22 6 15
CCNC(=O)C[C@H]1CC[C@H]2[C@@H](COC[C@@H](O)CN2C(=O)C2CCOCC2)O1 . 8 7 . . . .
CC(=O)N1CCCCN2[C@H](CO)[C@@H](c3ccc(-c4cccc(C)c4)cc3)[C@@H]2C1 34 4 -4 . . . .
C[C@H](CO)N1C[C@H](C)[C@@H](CN(C)C)OCCCC[C@H](C)Oc2ccc(NS(=O)(=O)c3cccs3)cc2C1=O 51 33 5 . . . .
C[C@H](CO)N1C[C@H](C)[C@@H](CN(C)C(=O)Nc2ccc(F)cc2)OCCCC[C@H](C)Oc2ccc(NC(=O)Nc3ccccc3)cc2C1=O 16 114* 1 110* 31 -1 -15
C[C@@H]1CCCCO[C@@H](CN(C)Cc2ccncc2)[C@@H](C)CN([C@@H](C)CO)C(=O)c2cc(NC(=O)c3ccncc3)ccc2O1 12 18 -12 . . . .
Cc1cccc(-c2ccc([C@H]3[C@H](CO)N4CCCCN(CCC(F)(F)F)C[C@@H]34)cc2)c1 -71 108* 30 ? 90 26 104*
CC(C)NC(=O)N[C@H]1CC[C@@H](CCn2cc(-c3ccc(F)cc3)nn2)O[C@H]1CO 4 -33 . . . . .
C[C@@H]1CN([C@H](C)CO)C(=O)c2cc(NC(=O)c3ccncc3)ccc2O[C@@H](C)CCCCO[C@H]1CN(C)Cc1ccc(C(F)(F)F)cc1 -75 87 10 . . . .
COCC#Cc1ccc2c(c1)O[C@H](CN(C)C)[C@H](C)CN([C@H](C)CO)S2(=O)=O 15 -46 0 . . . .
C[C@@H]1CN([C@@H](C)CO)C(=O)Cc2cc(NC(=O)Cc3cn(C)c4ccccc34)ccc2O[C@H]1CN(C)S(=O)(=O)c1cn(C)cn1 -23 4 16 . . . .
C[C@@H]1CN([C@H](C)CO)C(=O)c2cccc(NC(=O)C3CCOCC3)c2O[C@@H]1CN(C)Cc1ccc(C(=O)Nc2ccccc2N)cc1 3 81 5 . . . .
O=C(C[C@@H]1CC[C@@H]2NC[C@H](O)COC[C@H]2O1)NCc1ccc2c(c1)OCO2 11 27 14 . . . .
Cc1noc(C)c1S(=O)(=O)N(C)C[C@H]1OCCCC[C@H](C)Oc2ccc(NS(=O)(=O)c3cccs3)cc2C(=O)N([C@@H](C)CO)C[C@H]1C -54 . -17 . . . .
C[C@H]1CN([C@@H](C)CO)C(=O)c2cccc(NC(=O)Nc3ccc(C(F)(F)F)cc3)c2O[C@@H]1CN(C)Cc1ccc(Oc2ccccc2)cc1 -33 127* 5 96* 67 23 105*
CCCC#Cc1ccc2c(c1)O[C@H](CN(C)C(=O)C1CCC1)[C@H](C)CN([C@@H](C)CO)S2(=O)=O -10 98* 2 107* 80 27 45*
CN1c2ccc(-c3ccccc3)cc2[C@H]2[C@H](CCN2C(=O)Cc2cccnc2)[C@H]1CO 6 ? -3 99* 76 -11 -7
COc1ccccc1C#Cc1ccc2c(c1)O[C@@H](CN(C)Cc1ccccc1)[C@H](C)CN([C@@H](C)CO)S2(=O)=O -66 119* 14 87 112* 45* 42*
C[C@@H]1CN([C@@H](C)CO)C(=O)c2cc(NC(=O)C3CCCCC3)ccc2O[C@@H](C)CCCCO[C@@H]1CN(C)C(=O)Nc1ccc(C(F)(F)F)cc1 ? 92 11 . . . .
O=C(C[C@H]1C=C[C@@H](NC(=O)CN2CCOCC2)[C@H](CO)O1)NC1CCCCC1 35 -68 1 . . . .
